# Measured values reported in PubChem BioAssay (NCATS).
# Records with an inconclusive call do not appear. Entries that show only a call come without a potency. Activity calls are given as the source filed them. The call rests on the fitted dose curve; in most records, active means well fitted cell-killing curve with a large enough effect; inconclusive means small, poorly fitted or top-dose-only effect, or effect the other way; inactive means flat fitted curve, though single readings scatter.
# Tested on: SKOV3
# Assay: Primary qHTS to identify gynecologic anti-cancer compounds using libraries of approved drugs and bioactive compounds (AID 1345084); further: nearly all actives have a fitted effect of over 55% in size
# Details: Gynecologic cancer cell panel viability, ATPlite luminescence, 48 h; series mostly up to 57.5 µM
# How it was run: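 Cells, 1,000 per well, were allowed to settle for 16 h at 37 C before compound addition. Five concentrations were tested for 48 h, and viability was read by ATPlite luminescence after 15 min at room temperature.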
# Potency means the concentration at half of the fitted maximal effect.
row,SMILES,Potency
1,O=C(Nc1nc2cccc(-c3ccc(CN4CCS(=O)(=O)CC4)cc3)n2n1)C1CC1,inactive
2,Cc1cn2cc(C(=O)N(C)CCO)cc(N[C@@H]3CCOc4cccc(C)c43)c2n1,inactive
3,Cc1nc(Nc2n[nH]c3c2CN(C(=O)N[C@H](CN(C)C)c2ccccc2)C3(C)C)c2sccc2n1,7.08 µM (active)
4,COc1cc(C(=O)N2CCC(N3CCN(C)CC3)CC2)ccc1Nc1ncc2c(n1)N(C)c1ccccc1C(=O)N2C,8.91 µM (active)
5,O=C(c1ccc(Nc2nccc(-c3cc4ccccc4s3)n2)cc1)N1CCC(N2CCCC2)CC1,25.1 µM (active)
6,NC(=O)c1cccc2cn(-c3ccc([C@@H]4CCCNC4)cc3)nc12,inactive
7,Cc1cc(CN2CCN(c3c(Br)cnc4nc(-c5ccc(N6CCN(C)CC6)cc5)[nH]c34)CC2)no1,inactive
8,CC(C)Nc1cc(C(F)(F)F)cc2nc(NC(=O)c3cccnc3)nn12,inactive
9,COc1cc2c(Oc3ccc(-c4cnc(Nc5ccc(F)cc5)n(C)c4=O)cc3F)ccnc2cc1OCCCN1CCOCC1,inactive
10,CCOC(=O)C1=C(C)NC2=C(C(=O)CC(C)(C)C2)C1c1ccc(-c2ccccc2)cc1 (stereo not drawn),10 µM (active)
11,Cn1c2ccccc2c2c3c(c4c5ccccc5n(CCC#N)c4c21)CNC3=O,17.8 µM (active)
12,COc1cc(-c2nn(C3CCC(N4CCN(C(C)=O)CC4)CC3)c3ncnc(N)c23)ccc1NC(=O)c1cc2ccccc2n1C (stereo not drawn),inactive
13,NCC(=O)Nc1ccc(-n2nc(C(F)(F)F)cc2-c2ccc3c(ccc4ccccc43)c2)cc1,inactive
